Laboratory results taken from PubChem BioAssay (NCI).
This is part of a sample that, as a whole, favours compounds with a hit. Of some 83,000 tested, about 20% had one in any assay.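 Method: cells in 96-well plates; compound added at one concentration; 48 h incubation; percent growth measured; values under 10 scored active.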 A number with no mark means an inactive call. Calls of active or inactive are those of the source.

tested on: SR leukemia; assay: NCI-60 one-dose screen, 48 h (100 = growth as untreated, 0 = no growth, -100 = all killed); details: 10 µM unless noted

| Structure (SMILES) | growth |
| --- | --- |
| Clc1ccc(/C=C/c2nc(Nc3ccc(Cl)cc3)c3ccccc3n2)cc1 | 104% |
| C=C1C(=O)O[C@H]2[C@H]1CC/C(COC(=O)/C=C\C(=O)NCc1ccc(Cn3c(=O)sn(CCCC)c3=O)cc1)=C\CC[C@@]1(C)O[C@@H]21 | -24.7% (active) |
| C=C1C(=O)O[C@H]2[C@H]1CC/C(C(=O)NCCCCCCCCNC(=O)/C1=C/CC[C@@]3(C)O[C@H]3[C@H]3OC(=O)C(=C)[C@@H]3CC1)=C\CC[C@@]1(C)O[C@@H]21 | 20.2% |
| Cc1nc(Nc2ccc(N)cc2)c2ccccc2n1 | 56.8% |
| OC(COc1cccc2ccccc12)CN1CCN(c2ccccc2)CC1 (configuration not stated) | 130% |
| C=C1C(=O)O[C@H]2[C@H]1CC/C(COC(=O)/C=C\C(=O)NCc1ccc(Cn3c(=O)sn(-c4ccc(OC)cc4)c3=O)cc1)=C\CC[C@@]1(C)O[C@@H]21 | -27.3% (active) |
| CC(C)(C)OC(=O)N1Cc2cc3ccccc3nc2C1CO (configuration not stated) | 137% |
| NC(=Nc1ccc(N)cc1)C(N)=Nc1ccc(N)cc1 | 134% |
| Clc1ccc(-c2nc(NCCc3ccccc3)nc3c(NCCc4ccccc4)cnn23)cc1 | 72% |
| C=C1C(=O)O[C@H]2[C@H]1CC/C(COC(=O)/C=C\C(=O)NCc1ccc(Cn3c(=O)sn(-c4ccc(Cl)cc4)c3=O)cc1)=C\CC[C@@]1(C)O[C@@H]21 | -46.3% (active) |
| CC(=O)Nc1ccc(C(=O)/C=C/c2ccccc2)cc1 | 49.6% |
| COc1ccc(-n2nnc(C(=O)NCCc3c[nH]c4ccc(F)cc34)c2C)cc1 | 82.1% |
